Data: PubChem BioAssay (NCATS)
Unmarked numbers belong to inactive results. Inconclusive results are not listed. Where a call stands in place of a potency, no number is given. Calls of active or inactive are those of the source. Unless noted, calls come from the whole dose curve; as a rule, active = well fitted curve in the direction sought with a large enough effect; inconclusive = small, poorly fitted or top-dose-only effect, or another doubt; inactive = no such curve, though single readings can be large; an effect the other way counts as inactive or inconclusive.

How the values were obtained:
[1] = qHTS assay for measurement of the activity of small molecule inhibitors on Zika virus induced Caspase-3 activity in human iPSC derived neural progenitor cells (hNPCs) (AID 1224857); note: nearly all actives have a fitted effect of over 65% in size
How it was run: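 After overnight (16–20 h) culture at 350 cells/well, hNPCs get compound, then ZIKV 2 FFU/cell one hour later. Six hours on, Caspase-Glo 3/7 is added and luminescence measured.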

[2] = Natriuretic polypeptide receptor (hNpr1) antagonism - Pilot counterscreen GloSensor control cell line (AID 1347045; calls by dose curve; note: series mostly up to about 38 µM)
How it was run: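 HEK293 cells carrying the GloSensor cGMP sensor (GIP/pGS-40F) were loaded with 2% GloSensor reagent for 2 h, exposed to compounds for 30 min, and then stimulated with 50 uM sodium nitroprusside for 20 min at room temperature.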

[3] = biological target: Atrial natriuretic peptide receptor 1 (Homo sapiens) (UniProt P16066); assay: Natriuretic polypeptide receptor (hNpr1) antagonism - Pilot screen (AID 1347049; calls by dose curve;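 note: agonist-evoked cGMP luminescence read 20 min after hNppA addition; series mostly up to about 58 µM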)
Chain of Atrial natriuretic peptide receptor 1 (Homo sapiens) (P16066 whole entry, looked up): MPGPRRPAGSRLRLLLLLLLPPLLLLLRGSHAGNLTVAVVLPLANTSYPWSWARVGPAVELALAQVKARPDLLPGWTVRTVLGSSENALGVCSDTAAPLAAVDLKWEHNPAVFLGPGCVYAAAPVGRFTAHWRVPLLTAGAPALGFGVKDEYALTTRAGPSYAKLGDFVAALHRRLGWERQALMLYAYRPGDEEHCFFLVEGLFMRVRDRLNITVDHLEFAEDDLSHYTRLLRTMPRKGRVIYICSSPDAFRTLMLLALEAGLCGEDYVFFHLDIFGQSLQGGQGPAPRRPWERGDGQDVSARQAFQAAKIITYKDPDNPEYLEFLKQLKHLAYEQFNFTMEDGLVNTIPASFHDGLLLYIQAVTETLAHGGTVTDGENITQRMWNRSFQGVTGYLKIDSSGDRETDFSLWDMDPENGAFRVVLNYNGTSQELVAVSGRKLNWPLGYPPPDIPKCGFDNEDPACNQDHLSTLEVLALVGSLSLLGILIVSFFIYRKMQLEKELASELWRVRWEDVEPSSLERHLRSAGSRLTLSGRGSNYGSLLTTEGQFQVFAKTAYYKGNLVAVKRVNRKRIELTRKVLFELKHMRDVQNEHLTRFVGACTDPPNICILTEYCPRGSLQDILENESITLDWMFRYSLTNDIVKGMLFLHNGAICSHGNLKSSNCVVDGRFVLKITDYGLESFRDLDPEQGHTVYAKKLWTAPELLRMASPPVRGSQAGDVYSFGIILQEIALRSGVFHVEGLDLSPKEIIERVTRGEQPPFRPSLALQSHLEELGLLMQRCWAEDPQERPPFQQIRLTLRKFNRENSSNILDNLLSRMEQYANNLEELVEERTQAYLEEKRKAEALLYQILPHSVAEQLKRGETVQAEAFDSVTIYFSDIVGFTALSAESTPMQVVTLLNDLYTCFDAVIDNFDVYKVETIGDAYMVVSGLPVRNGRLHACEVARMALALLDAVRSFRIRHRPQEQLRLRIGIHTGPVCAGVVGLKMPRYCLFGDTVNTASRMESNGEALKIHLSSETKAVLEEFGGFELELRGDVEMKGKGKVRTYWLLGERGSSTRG
How it was run: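 HEK293 cells expressing hNpr1 and GloSensor cGMP luciferase, 1500/well, loaded with 2% GloSensor reagent 2 h, compound 30 min at room temperature; luminescence read before and 20 min after 0.1 nM hNppA stimulation.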

[4] = biological target: Atrial natriuretic peptide receptor 2 (Homo sapiens) (UniProt P20594); assay: Natriuretic polypeptide receptor (hNpr2) antagonism - Pilot subtype selectivity assay (AID 1347050; calls by dose curve)
Chain of Atrial natriuretic peptide receptor 2 (Homo sapiens) (P20594 whole entry, looked up): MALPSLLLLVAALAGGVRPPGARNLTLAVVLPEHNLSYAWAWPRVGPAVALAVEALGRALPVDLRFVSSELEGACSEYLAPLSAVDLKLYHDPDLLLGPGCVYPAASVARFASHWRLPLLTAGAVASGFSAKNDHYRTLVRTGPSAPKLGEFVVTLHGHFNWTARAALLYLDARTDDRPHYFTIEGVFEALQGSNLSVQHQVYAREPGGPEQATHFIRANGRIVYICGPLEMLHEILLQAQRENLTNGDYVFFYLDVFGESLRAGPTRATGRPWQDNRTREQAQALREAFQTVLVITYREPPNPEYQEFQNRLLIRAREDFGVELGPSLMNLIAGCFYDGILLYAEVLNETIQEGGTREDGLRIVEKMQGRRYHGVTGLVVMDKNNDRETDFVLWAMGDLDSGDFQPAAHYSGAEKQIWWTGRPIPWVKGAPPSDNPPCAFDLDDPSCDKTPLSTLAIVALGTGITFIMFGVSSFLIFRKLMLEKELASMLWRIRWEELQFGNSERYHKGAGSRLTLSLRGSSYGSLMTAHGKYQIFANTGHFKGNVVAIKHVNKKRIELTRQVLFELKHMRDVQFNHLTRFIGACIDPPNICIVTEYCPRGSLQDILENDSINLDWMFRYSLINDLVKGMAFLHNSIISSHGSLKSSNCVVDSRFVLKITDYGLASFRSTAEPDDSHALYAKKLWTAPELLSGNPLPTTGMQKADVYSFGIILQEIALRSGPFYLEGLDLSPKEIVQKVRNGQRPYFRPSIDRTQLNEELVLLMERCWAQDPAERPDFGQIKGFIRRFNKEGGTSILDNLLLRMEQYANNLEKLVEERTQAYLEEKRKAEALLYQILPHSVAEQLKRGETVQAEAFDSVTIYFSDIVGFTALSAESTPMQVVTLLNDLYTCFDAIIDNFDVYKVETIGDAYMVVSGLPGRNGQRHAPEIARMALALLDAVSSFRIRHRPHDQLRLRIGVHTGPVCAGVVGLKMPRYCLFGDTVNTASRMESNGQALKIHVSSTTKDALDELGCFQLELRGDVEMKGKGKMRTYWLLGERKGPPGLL
How it was run: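 HEK293 cells expressing hNpr2 and a GloSensor cGMP luciferase sensor, 1500/well, preloaded 2 h with 2% GloSensor reagent, compound 30 min, then 1 nM hNppC for 20 min. Antagonism from luminescence after versus baseline pre-read; LOPAC in 1:5 titrations.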

[5] = biological target: T1, Tyrosine-protein phosphatase non-receptor type substrate 1 (Homo sapiens) + Leukocyte surface antigen CD47 (Homo sapiens) (UniProt P78324+Q08722); assay: CD47-SIRPalpha protein protein interaction - LANCE assay qHTS validation (AID 1347057; active = well fitted curve in the direction sought with a large enough effect in the signal ratio, with a control signal flat, not every such curve was filed as active; the % refers to the signal ratio; note: potency is the fitted concentration of half-maximal effect; for activity change, negative = inhibition: series mostly up to about 38 µM)
T1 sequence (P78324 whole entry, looked up): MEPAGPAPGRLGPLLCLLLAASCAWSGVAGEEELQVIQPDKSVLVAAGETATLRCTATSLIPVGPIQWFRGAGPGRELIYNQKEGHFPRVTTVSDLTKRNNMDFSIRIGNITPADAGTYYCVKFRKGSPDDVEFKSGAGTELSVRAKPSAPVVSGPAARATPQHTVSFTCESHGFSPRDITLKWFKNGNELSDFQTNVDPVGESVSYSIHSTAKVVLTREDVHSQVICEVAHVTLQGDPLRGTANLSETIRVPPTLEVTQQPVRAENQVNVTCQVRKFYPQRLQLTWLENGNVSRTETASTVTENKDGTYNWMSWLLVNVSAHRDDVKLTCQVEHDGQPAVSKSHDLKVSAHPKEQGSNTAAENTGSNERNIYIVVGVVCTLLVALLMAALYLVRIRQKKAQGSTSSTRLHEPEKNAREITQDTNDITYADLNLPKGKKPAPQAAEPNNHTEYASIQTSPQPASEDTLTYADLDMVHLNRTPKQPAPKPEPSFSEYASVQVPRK
T1 sequence (Q08722 whole entry, looked up): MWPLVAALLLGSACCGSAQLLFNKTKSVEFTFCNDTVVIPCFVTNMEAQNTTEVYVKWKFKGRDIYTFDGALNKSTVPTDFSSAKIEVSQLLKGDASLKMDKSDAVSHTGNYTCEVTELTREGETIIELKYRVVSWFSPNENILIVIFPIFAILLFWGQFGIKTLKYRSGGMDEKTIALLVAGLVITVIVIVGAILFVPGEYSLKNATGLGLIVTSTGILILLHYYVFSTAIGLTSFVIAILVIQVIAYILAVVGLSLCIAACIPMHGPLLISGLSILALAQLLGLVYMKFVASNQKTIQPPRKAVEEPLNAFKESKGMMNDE
How it was run: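 First, His-tagged CD47 and Eu-labelled anti-His antibody met the compound for 30 min; next, site-specifically biotinylated SIRPalpha was added for 30 min; finally streptavidin-APC was added before reading the TR-FRET ratio.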

[6] = biological target: Parathyroid hormone/parathyroid hormone-related peptide receptor (Homo sapiens) (UniProt Q03431); assay: qHTS for PTHR1 Agonists: Optimization Screen against the NCGC LOPAC library (AID 1347079);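 note: GloSensor cAMP luminescence in HEK-293 GP2 cells expressing human PTHR1 with IBMX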
Chain of Parathyroid hormone/parathyroid hormone-related peptide receptor (Homo sapiens) (Q03431 whole entry, looked up): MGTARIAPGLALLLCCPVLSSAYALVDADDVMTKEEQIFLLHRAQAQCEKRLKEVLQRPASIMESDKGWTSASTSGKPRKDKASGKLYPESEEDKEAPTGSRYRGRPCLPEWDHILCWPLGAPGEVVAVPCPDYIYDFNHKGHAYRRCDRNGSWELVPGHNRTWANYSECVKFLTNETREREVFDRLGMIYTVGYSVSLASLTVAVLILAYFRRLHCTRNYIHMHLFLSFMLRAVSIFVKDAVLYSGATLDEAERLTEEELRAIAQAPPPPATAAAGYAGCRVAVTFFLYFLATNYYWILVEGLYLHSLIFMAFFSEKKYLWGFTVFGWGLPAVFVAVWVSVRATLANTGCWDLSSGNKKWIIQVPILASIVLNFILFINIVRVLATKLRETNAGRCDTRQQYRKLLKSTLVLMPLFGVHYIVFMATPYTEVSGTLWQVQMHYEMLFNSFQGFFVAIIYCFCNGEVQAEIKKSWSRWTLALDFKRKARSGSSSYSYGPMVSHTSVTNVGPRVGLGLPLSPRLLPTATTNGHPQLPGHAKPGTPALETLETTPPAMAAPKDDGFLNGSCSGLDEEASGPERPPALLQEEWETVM
How it was run: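 Compounds were tested across a qHTS titration. PTHR1-expressing GP2 cells report cAMP rises via GloSensor luminescence after 1 hr compound exposure at 37C with IBMX present.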

[7] = biological target: N-terminal Xaa-Pro-Lys N-methyltransferase 1 (Homo sapiens) (UniProt Q9BV86); assay: qHTS Assay for Inhibitors of N-terminal methyltransferase 1 (NTMT1): LOPAC validation of the NTMT1 SAHH-coupled ThioGlo3 Assay (AID 1347143);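 note: SAH from peptide methylation measured as thiol fluorescence via SAHH coupling and ThioGlo3; nearly all actives have a fitted effect of over 70% in size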; note: potency is the fitted concentration of half-maximal effect
Chain of N-terminal Xaa-Pro-Lys N-methyltransferase 1 (Homo sapiens) (Q9BV86 whole entry, looked up): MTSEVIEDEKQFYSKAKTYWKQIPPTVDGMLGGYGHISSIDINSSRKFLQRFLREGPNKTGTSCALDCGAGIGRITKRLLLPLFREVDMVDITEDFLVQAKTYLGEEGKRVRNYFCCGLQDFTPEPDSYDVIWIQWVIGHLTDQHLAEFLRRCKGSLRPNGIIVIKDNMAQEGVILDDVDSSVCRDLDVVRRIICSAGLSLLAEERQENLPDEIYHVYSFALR
How it was run: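 Recombinant human NTMT1 (125nM) was pre-incubated 1 min at room temperature with compounds over a concentration range, then a mix of 100uM SAM, 10uM SAHH and 15uM ThioGlo3 (concentrations in added reagent) was added. ThioGlo3 fluorescence (ex 340/em 450nm) after 30 min was normalized to the initial reading.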

[8] = test system: Zika virus NS2B-NS3 protease (unlinked); assay: Optimization of GU AMC qHTS for Zika virus inhibitors: Unlinked NS2B-NS3 protease assay (AID 1347151); note: nearly all actives have a fitted effect of over 80% in size; note: potency is the fitted concentration of half-maximal effect; for activity change, negative = inhibition: series mostly up to about 52 µM
How it was run: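 Unlinked protease (25 nM final); buffer 10 mM Tris-HCl pH 8.0 + 0.01% Tween 20; AMC substrate; 15 min RT, dark; Δfluorescence normalized to no-inhibitor/no-enzyme controls; 4-parameter Hill fit.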

[9] = NS1 protein of Zika virus - qHTS assay to identify small molecule inhibitors in human HEK 293 cells (AID 1347053); note: series mostly up to about 46 µM; nearly all actives have a fitted effect of over 55% in size
How it was run: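 HEK 293 cells, seeded 20 h at 37 C, were pretreated with compound 1 h, then infected with ZIKV MR766 (MOI = 0.5) for 24 h. NS1 was read by TR-FRET with two anti-NS1 antibodies, normalized to uninfected and infected wells.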

[10] = biological target: T1, Tyrosine-protein phosphatase non-receptor type substrate 1 (Homo sapiens) + Leukocyte surface antigen CD47 (Homo sapiens); assay: CD47-SIRPalpha protein protein interaction - HTRF assay qHTS validation (AID 1347058; active = well fitted curve in the direction sought with a large enough effect in the signal ratio, not every such curve was filed as active; the % refers to the signal ratio;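 note: recombinant soluble extracellular CD47 with His tag and biotinylated SIRPalpha domains; series mostly up to about 38 µM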)
How it was run: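 TR-FRET read (Ch1/Ch2 ratio) of soluble extracellular CD47 and Avi-biotinylated SIRPalpha domains in PBS pH 7.4 with 0.05% IGEPAL; 7-point compound titration. Sequential 30 min room-temperature steps; non-biotinylated SIRPalpha as control inhibitor.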

[11] = biological target: T1, Tyrosine-protein phosphatase non-receptor type substrate 1 (Homo sapiens) + Leukocyte surface antigen CD47 (Homo sapiens); assay: CD47-SIRPalpha protein protein interaction - Alpha assay qHTS validation (AID 1347059);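 note: bead proximity luminescence from CD47 binding SIRPalpha after compound preincubation with SIRPalpha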
How it was run: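 Biotinylated Avi-tagged SIRPalpha (25 nM) preincubated 30 min with compound, then His-tagged CD47 (12.5 nM) added 30 min; AlphaScreen with Ni-NTA acceptor and streptavidin donor beads. PBS pH 7.4, 0.05% IGEPAL, room temperature; 7-point titrations.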

Furin (Homo sapiens) = Furin (Homo sapiens) (UniProt P09958); assay: Furin counterscreen qHTS for Zika virus inhibitors (AID 1347149);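 note: purified recombinant full-length human furin enzyme at 5 nM; fluorescence gain from furin cutting a BOC-RVRR-AMC peptide substrate over 15 min; top concentration of the series differs between compounds; nearly all actives have a fitted effect of over 70% in size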
Chain of Furin (Homo sapiens) (P09958 whole entry, looked up): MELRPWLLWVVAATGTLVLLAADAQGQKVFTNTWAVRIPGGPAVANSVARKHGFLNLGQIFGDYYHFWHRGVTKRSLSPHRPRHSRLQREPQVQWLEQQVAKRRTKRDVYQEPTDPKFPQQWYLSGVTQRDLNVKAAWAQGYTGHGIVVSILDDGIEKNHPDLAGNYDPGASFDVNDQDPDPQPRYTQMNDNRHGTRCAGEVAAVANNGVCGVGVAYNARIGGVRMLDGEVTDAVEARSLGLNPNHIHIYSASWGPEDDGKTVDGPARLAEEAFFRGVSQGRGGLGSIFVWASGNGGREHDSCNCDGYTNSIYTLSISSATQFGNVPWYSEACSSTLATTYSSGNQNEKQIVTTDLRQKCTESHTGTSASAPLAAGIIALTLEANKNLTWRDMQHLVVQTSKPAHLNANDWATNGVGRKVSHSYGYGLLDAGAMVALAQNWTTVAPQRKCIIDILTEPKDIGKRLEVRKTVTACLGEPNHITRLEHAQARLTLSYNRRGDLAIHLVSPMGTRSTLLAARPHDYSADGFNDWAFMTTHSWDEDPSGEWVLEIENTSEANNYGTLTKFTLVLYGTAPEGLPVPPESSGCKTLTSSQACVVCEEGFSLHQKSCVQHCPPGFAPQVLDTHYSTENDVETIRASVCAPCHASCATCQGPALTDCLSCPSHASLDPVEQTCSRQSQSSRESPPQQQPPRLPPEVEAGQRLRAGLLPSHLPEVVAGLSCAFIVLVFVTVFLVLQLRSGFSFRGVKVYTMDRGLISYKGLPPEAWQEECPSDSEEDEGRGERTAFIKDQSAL
How it was run: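 Fluorogenic cleavage of BOC-RVRR-AMC (2 microM final, Km ~15 µM) was monitored (ex 340, em 450 nm) at 37C after 15 min RT preincubation of 5 nM furin with compounds in HEPES pH 7.0 buffer with CaCl2 and Triton X-100. Percent inhibition was fitted to a 4-parameter Hill curve.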

Row | SMILES | Potency [1] | Potency [2] | Potency [3] | Potency [4] | Potency [5] | Potency [6] | Potency [7] | Potency [8] | Potency [9] | outcome [10] | Potency [11] | activity change, negative = inhibition [4] | Potency (Furin (Homo sapiens))
1 | O=C(O)C1=CC(=C(c2ccc(O)c(C(=O)O)c2)c2ccc(O)c(C(=O)O)c2)C=CC1=O | inactive | inactive | inactive | inactive | 11.7 µM (active) | inactive | 25.1 µM (active) | 21.2 µM (active) | – | – | – | – | –
2 | Cn1c(=O)c2[nH]c(C3CCCC3)nc2n(C)c1=O | inactive | inactive | inactive | inactive | inactive | inactive | inactive | inactive | inactive | inactive | inactive | – | –
3 | N[C@@H](CCC(=O)N[C@H](CSN=O)C(=O)NCC(=O)O)C(=O)O | inactive | inactive | inactive | inactive | inactive | – | inactive | inactive | – | inactive | inactive | – | –
4 | CC(C)NCC(O)COc1ccc(CC(N)=O)cc1 (centres undefined) | inactive | inactive | inactive | inactive | inactive | – | inactive | inactive | inactive | inactive | inactive | – | –
5 | COc1cc(C(O)C(=O)O)ccc1O (centres undefined) | inactive | inactive | inactive | inactive | inactive | inactive | – | inactive | inactive | – | inactive | – | –
6 | N[C@H](C(=O)O)[C@H](Cc1ccccc1)C(=O)O | inactive | inactive | inactive | – | inactive | inactive | inactive | inactive | inactive | inactive | inactive | -2% [at 1.53 µM] | –
7 | CCCCOc1cc(CC2CNC(=O)N2)ccc1OC (centres undefined) | inactive | inactive | inactive | inactive | inactive | inactive | inactive | inactive | inactive | inactive | inactive | – | –
8 | COc1cc(CC(=O)O)ccc1O | inactive | inactive | inactive | inactive | inactive | inactive | inactive | inactive | – | inactive | inactive | – | –
9 | CCOC(=O)C12CC1/C(=N/O)c1ccccc1O2 (centres undefined) | inactive | inactive | inactive | inactive | inactive | inactive | inactive | inactive | inactive | inactive | inactive | – | –
10 | Brc1c(Br)c(Br)c2[nH]cnc2c1Br | inactive | inactive | inactive | inactive | inactive | – | – | – | inactive | inactive | inactive | – | –
11 | CCCn1c(=O)c2c(ncn2C)n(CCC)c1=O | inactive | inactive | inactive | inactive | inactive | – | inactive | inactive | inactive | inactive | inactive | – | –
12 | CCCCOC(=O)NS(=O)(=O)c1sc(CC(C)C)cc1-c1ccc(Cn2c(CC)nc3c(C)cc(C)nc32)cc1 | inactive | inactive | inactive | inactive | inactive | – | inactive | inactive | – | inactive | – | – | –
13 | COc1ccc(NC(=O)c2ccc(-c3ccc(-c4noc(C)n4)cc3C)cc2)cc1N1CCN(C)CC1 | inactive | inactive | inactive | inactive | inactive | inactive | – | inactive | – | inactive | – | – | –
14 | CCCC(=O)NCCc1c2n(c3ccc(OC)cc13)CCCc1ccccc1-2 | inactive | inactive | – | inactive | inactive | inactive | – | 26.7 µM (active) | inactive | inactive | inactive | – | –
15 | Oc1cc(O)c2c(c1)O[C@H](c1ccc(O)c(O)c1)[C@@H](O)C2 | inactive | inactive | inactive | inactive | inactive | inactive | 44.7 µM (active) | – | inactive | inactive | inactive | – | –
16 | NS(=O)(=O)c1cccc2c1c([N+](=O)[O-])cc1nc(O)c(O)nc12 | inactive | inactive | inactive | inactive | – | inactive | – | inactive | inactive | – | inactive | – | –
17 | OC[C@H]1O[C@H](n2cnc3c(N[C@H]4CCC[C@@H]4O)ncnc32)[C@H](O)[C@@H]1O | inactive | inactive | inactive | inactive | inactive | inactive | inactive | inactive | inactive | inactive | inactive | – | –
18 | c1ccc(C(NCc2cccnc2)(c2ccccc2)c2ccccc2)cc1 | inactive | inactive | inactive | inactive | inactive | inactive | inactive | inactive | inactive | – | inactive | – | –
19 | N#CC(C#N)=C(N)/C(C#N)=C/c1ccc(O)cc1 | inactive | inactive | inactive | inactive | inactive | – | – | inactive | inactive | – | inactive | – | –
20 | CC(C)C[C@H](NC(=O)C1OC1C(=O)O)C(=O)NCCCCN=C(N)N (some centres undefined) | inactive | inactive | inactive | inactive | inactive | inactive | – | inactive | inactive | inactive | – | – | –
21 | Cc1nc2c(OCc3ccccc3)cccn2c1CC#N | inactive | inactive | – | inactive | inactive | inactive | inactive | inactive | inactive | – | inactive | – | –
22 | Cc1nc(N=Nc2cc(S(=O)(=O)O)c3cc([N+](=O)[O-])cc(S(=O)(=O)O)c3c2)c(COP(=O)(O)O)c(C=O)c1O | inactive | inactive | inactive | inactive | inactive | inactive | 56.2 µM (active) | 26.7 µM (active) | inactive | – | inactive | – | inactive
